In PubChem BioAssay (EPA / NIEHS) one finds outcome and AC50 data, which are given here for 37 compounds.

Molecules are shown by their SMILES. Where “and” joins values, the source holds several entries; their conditions need not be identical. Identical values can stand only once. Some compounds were tested as several samples or in several runs, with calls that do not always agree. Calls of active or inactive are those of the source. The calls were made as follows: active = hit-call score of the fitted dose curve at least 0.9, where 1 is the maximum; inactive = score below 0.9.

This experiment in a line: APR_HepG2_CellCycleArrest_72hr: Apredica 72-hour HepG2 Assay for Cell Cycle Arrest (AID 2282914). The note with it: high-content imaging, actives raise or lower the signal. As to the method:
APR_HepG2_72hr is a cell-based, multiplexed-readout assay that uses HepG2, a human liver cell line, with measurements taken at 72 hours after chemical dosing in a 384-well plate.APR_HepG2_CellCycleArrest_72hr is one of 10 assay component(s) measured or calculated from the APR_HepG2_72hr assay. It is designed to make measurements of cell phenotype, a form of morphology reporter, as detected with fluorescence intensity signals by HCS Fluorescent Imaging technology.Data from the assay component APR_HepG2_CellCycleArrest_72hr was analyzed into 1 assay endpoint. This assay endpoint, APR_HepG2_CellCycleArrest_72hr, was analyzed with bidirectional fitting relative to DMSO as the negative control and baseline of activity. Using a type of morphology reporter, measures of all nuclear dna for gain or loss-of-signal activity can be used to understand the signaling at the pathway-level as they relate to the gene . Furthermore, this assay endpoint can be referred to as a primary readout, because this assay has produced multiple assay endpoints where this one serves a signaling function. To generalize the intended target to other relatable targets, this assay endpoint is annotated to the cell cycle intended target family, where the subfamily is arrest.
Cells were treated with dimethyl sulfoxide (DMSO) as a solvent control at a final concentration of 0.5% v/v or with compounds in DMSO with a resulting final DMSO concentration of 0.5% v/v. Compound treatment was done at concentrations of 0.39, 0.78, 1.56, 3.12, 6.24, 12.5, 25, 50, 100, and 200 uM in duplicate on each plate. Cells were treated with compounds for 1, 24, or 72 hr. Carbonyl […] m-chloro-phenylhydrazone (CCCP) and taxol were used as positive controls for mitochondrial function and cytoskeletal stability, respectively; DMSO served as the negative control for this experiment. Cells were fixed by the direct addition of 50 uL formaldehyde in Hank's Balanced Salt Solution (HBSS) to a final concentration of 3.7%. After incubation in the fixation medium for 30 min at room temperature (293-298 K), cells were rinsed twice with HBSS and treated with cell permeabilization buffer (16 uL of 0.5% Triton X-100) for 10 min at room temperature (293-298 K) before labeling. For mitochondrial membrane potential and mitochondrial measurements, pre-fixed cells were incubated with 50 uL of MitoTracker Red CMXRos (Invitrogen) at a concentration of 250 nM for 30 min before fixation. In the remaining cases, post-fixed cells were labeled by incubation with a multiplexed mixture of primary antibodies in HBSS for 60 min at room temperature (293-298 K) to detect immunoreactivity of c-Jun (1:500), phospho-histone H3 (1:100), phospho-histone H2A.x (1:200), p53 (1:400), alpha-tubulin (1:200) and Hoechst 33342 (2 ug/mL). Cells were labeled for multiplexed imaging on two separate plates: a) Hoechst 33342, MitoTracker Red, phospho-histone H3, and alpha-tubulin, and b) Hoechst 33342, phospho-histone H2A.x, and c-Jun. A final rinse with HBSS (50 uL) was performed before analysis. The primary and secondary antibodies for the proteins were phospho-histone H3 (rabbit anti-phospho-histone H3 and FITC-donkey anti-rabbit IgG), phospho-histone H2A.x (mouse anti-phospho-histone H2A.x and FITC-donkey anti-mouse IgG), c-Jun (rabbit anti-phospho-c-Jun and Cy3-donkey anti-rabbit IgG), p53 (sheep anti-p53 and Cy5-donkey anti-sheep IgG), alpha-tubulin (mouse anti-alpha-tubulin and Cy5-donkey anti-mouse IgG). These antibodies are available as the CellCiphr HepG2 assay kit (Millipore).Digital images of each well were captured using a Cellomics ArrayScan VTI (Thermo Scientific Cellomics) (0.8 NA objective, 0.63x optical coupler, and XF-93 filter set) at 20x magnification. The images were acquired using the autofocus feature of the ArrayScan instrument, which entails the following steps. First, the camera focuses on channel 1 (Hoechst 33342), where nuclei are identified. Second, a Z offset of 1 um is used for capturing mitochondria (MitoTracker Red). […]
For the compound `O=C(O)C(F)(F)C(F)(F)C(F)(F)C(F)(F)C(F)(F)C(F)(F)C(F)(F)F`, the call was inactive.

On to `COP(=O)(OC)OC=C(Cl)Cl`, for which the outcome was inactive.

By AC50 is commonly meant the concentration at which the activity in the assay is half-maximal. Take `O=S1OCC2C(CO1)C1(Cl)C(Cl)=C(Cl)C2(Cl)C1(Cl)Cl` (stereo not given): the AC50 was 95.3 µM (active).

Regarding `CNC(=O)/C=C(\C)OP(=O)(OC)OC`, the call was inactive.

In the case of `O=C(O)CCCOc1ccc(Cl)cc1Cl`, the compound was called inactive.

With `CNC(=O)CSP(=S)(OC)OC`, the result was inactive.

Turning to `O=C1c2ccccc2C(=O)N1SC(Cl)(Cl)Cl`, the call was inactive.

Consider `CCCN(CCOc1c(Cl)cc(Cl)cc1Cl)C(=O)n1ccnc1`, for which the result was inactive.

Consider `N#CN`, for which the outcome was inactive.

For `OCCOc1ccccc1`, the compound was classed as inactive.

Turning to `COC(=O)c1ccccc1CS(=O)(=O)NC(=O)Nc1nc(OC)cc(OC)n1`, the call was inactive.

Take `CCC(C)(NC(=O)c1cc(Cl)c(C)c(Cl)c1)C(=O)CCl` (stereo not given): the compound was called inactive.

In the case of `COP(=S)(OC)Oc1ccc([N+](=O)[O-])cc1`, the call was inactive.

For the compound `[2H]C1([2H])[n+]2ccccc2-c2cccc[n+]2C1([2H])[2H]`, the AC50 was 75.1 µM (active).

For `CC(C)(C)C(O)C(Oc1ccc(Cl)cc1)n1cncn1` (stereo not given), the AC50 is 105 µM (active) and 88.3 µM (active) and 39.4 µM (active); the compound was called inactive.

As to `CCOc1nc(NC)nc(NC(=O)NS(=O)(=O)c2ccccc2C(=O)OC)n1`, the compound was called inactive.

Regarding `Cc1[nH]c(=O)n(C(C)(C)C)c(=O)c1Cl`, the call was inactive.

In the case of `COc1nn(CSP(=S)(OC)OC)c(=O)s1`, the compound was called inactive.

Regarding `CCC(C)Nc1c([N+](=O)[O-])cc(C(C)(C)C)cc1[N+](=O)[O-]` (stereo not given), the half-maximal activity concentration (AC50) is 83.7 µM (active).

Take `CCS(=O)(=O)c1cccnc1S(=O)(=O)NC(=O)Nc1nc(OC)cc(OC)n1`: the result was inactive.

Consider `O=[N+]([O-])/N=C1\NCCN1Cc1ccc(Cl)nc1`, for which the compound was called inactive.

On to `ClC1C(Cl)C(Cl)C(Cl)C(Cl)C1Cl` (stereo not given), for which the AC50 is 141 µM (active) and the outcome was inactive.

In the case of `CCOC1Oc2ccc(OS(C)(=O)=O)cc2C1(C)C` (stereo not given), the compound was classed as inactive.

Turning to `Oc1ccc(Cl)cc1Cc1ccccc1`, the AC50 was 86.3 µM (active) [middle of 4 runs] and the compound was classed as inactive.

Turning to `COC(=O)c1ccccc1S(=O)(=O)NC(=O)N(C)c1nc(C)nc(OC)n1`, the outcome was inactive.

As for `CCOCN(C(=O)CCl)c1c(C)cccc1CC`, the half-maximal activity concentration (AC50) was 29.4 µM (active).

`CC(C)(C)C(O)/C(=C\c1ccc(Cl)cc1Cl)n1cncn1` (stereo not given): the result was inactive.

For the compound `O=C(NC(=O)c1c(F)cccc1F)Nc1ccc(OC(F)(F)C(F)OC(F)(F)F)c(Cl)c1` (stereo not given), the compound was classed as inactive.

Turning to `CN1CSC(=S)N(C)C1`, the AC50 was 6.04 µM (active).

Consider `O=C(Nc1ccccc1)Nc1cnns1`, for which the compound was called inactive.

With `CC1(C)C(C=C(Cl)Cl)C1C(=O)OC(C#N)c1ccc(F)c(Oc2ccccc2)c1` (stereo not given), the result was inactive.

As for `CC(C)N(C(=O)COc1nnc(C(F)(F)F)s1)c1ccc(F)cc1`, the compound was classed as inactive.

As for `CC1(c2ccc(Oc3ccccc3)cc2)OC(=O)N(Nc2ccccc2)C1=O` (stereo not given), the outcome was inactive.

As for `N#Cc1c(Cl)c(Cl)c(Cl)c(C#N)c1Cl`, the outcome was inactive.

As to `COc1cc(OC)nc(NC(=O)NS(=O)(=O)c2cc(NC=O)ccc2C(=O)N(C)C)n1`, the compound was called inactive.

`CC(C)OC(=O)Nc1cccc(Cl)c1`: the outcome was inactive.

Regarding `Cc1cc(C)nc(NC(=O)NS(=O)(=O)c2ccccc2C(=O)OC2COC2)n1`, the call was inactive.
